Assay results published in PubChem BioAssay (Tox21).
Records with an inconclusive call do not appear. Calls of active or inactive are those of the source. Unless noted, the call rests on the fitted dose curve; in most records, active means well fitted curve in the direction sought with a large enough effect in the repeat runs; inconclusive means weak or mixed curves; inactive means no such curve, though single readings can be large; an effect the other way counts as inactive or inconclusive.

Legend:
[1] = A CellTox Green Cytotoxicity Assay to monitor cytotoxicity in HepG2 cells - 8 hour (AID 1224890); further: nearly all actives have a fitted effect of over 45% in size
Summary of the method: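 Real-time, homogeneous cytotoxicity readout: dead-cell DNA staining by CellTox Green in HepG2 monolayers, fluorescence measured at timed intervals up to 40 h of continuous compound exposure.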

[2] = qHTS assay to identify small molecule antagonists of the androgen receptor (AR) signaling pathway using the MDA cell line in the presence of 0.5 nM R1881 - cell viability counter screen (AID 1259242); further: nearly all actives have a fitted effect of over 45% in size
Summary of the method: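 Cytotoxicity toward MDA-kb2 cells is measured by CellTiter-Fluor live-cell protease fluorescence after 16 hr compound exposure at 37C in the presence of 0.5 nM R1881 stimulator.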

[3] = molecular target: Estrogen receptor (Homo sapiens) (UniProt P03372); assay: qHTS assay to identify small molecule antagonists of the estrogen receptor alpha (ER-alpha) signaling pathway using the BG1 cell line in the presence of 0.1 nM 17-beta-estradiol (AID 1259244); further: nearly all actives have a fitted effect of over 50% in size
Summary of the method: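 After 5 days in hormone-depleted medium (charcoal-stripped serum, no phenol red), VM7Luc4E2 cells were seeded, incubated 24 h, then co-treated with compound and 0.1 nM (final) estradiol for 22 h before luminescence detection.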

[4] = qHTS assay to identify small molecule phospholipidosis (PLD) inducers (AID 1259344; active means well fitted curve in the direction sought with a large enough effect; an effect the other way counts as inactive or inconclusive)
Summary of the method: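 HepG2 cells, 900/well, treated with compound plus LipidTOX Red for 24 h at 37 C; amiodarone positive and DMSO negative controls. Fixed with paraformaldehyde/Hoechst, then high-content imaging scored LipidTOX pit count and integrated intensity per well and per cell.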

[5] = qHTS assay to identify small molecule HDAC inhibitors (AID 1259364); further: top concentration of the series differs between compounds; nearly all actives have a fitted effect of over 45% in size
Summary of the method: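 Homogeneous cell-based luminescent assay of endogenous class I/II HDAC activity; HCT-116 cells, 2 h compound exposure, 30 min HDAC-Glo development at RT.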

[6] = qHTS assay to identify small molecule HDAC inhibitors - cell viability counter screen (AID 1259365); further: series mostly up to about 92 µM; nearly all actives have a fitted effect of over 50% in size
Summary of the method: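 CellTiter-Glo luminescence (30 min, room temperature) reported viability after a 2 h compound exposure at 37 C. Cells: wild-type HCT-116, 1,500 per well, seeded the night before.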

[7] = qHTS assay to identify small molecule agonists of the sonic hedgehog signaling (Shh) pathway - cell viability counter screen (AID 1259366); further: nearly all actives have a fitted effect of over 50% in size
Summary of the method: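 Cytotoxicity counter screen: CellTiter-Fluor reagent added after 23 h compound exposure, then 1 h at 37C and fluorescence read. Cells were 3T3 Gli1-Luc, seeded 2,000 per well and dosed 4 h post-plating.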

[8] = qHTS assay to identify small molecule antagonists of the sonic hedgehog signaling (Shh) pathway - cell viability counter screen (AID 1259367); further: nearly all actives have a fitted effect of over 55% in size
Summary of the method: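 NIH/3T3-derived Gli1-Luc reporter cells, 2,000/well, plated 4 hr before compound addition, then stimulated with conditioned medium for 24 hr at 37C. Viability measured in the same wells by CellTiter-Fluor fluorescence, reagent added at 23 hr for 1 hr.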

[9] = qHTS assay to identify small molecule antagonists of the estrogen receptor alpha (ER-alpha) signaling pathway using the BG1 cell line in the presence of 0.1 nM 17-beta-estradiol - cell viability counter screen (AID 1259241); further: nearly all actives have a fitted effect of over 40% in size
Summary of the method: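 Cytotoxicity counter-screen: live-cell protease activity measured by fluorescence (30 min reagent step) in the same wells. Cells were VM7Luc4E2 with endogenous ER-alpha and ERE-driven luciferase, treated 22 hr at 37C alongside 0.1 nM 17beta-estradiol final.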

[10] = molecular target: Androgen receptor (Homo sapiens) (UniProt P10275); assay: qHTS assay to identify small molecule antagonists of the androgen receptor (AR) signaling pathway using the MDA cell line in the presence of 0.5 nM R1881 (AID 1259243); further: nearly all actives have a fitted effect of over 50% in size
Summary of the method: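 Steps: seed MDA-kb2 cells, incubate 5 hr at 37C; pin-transfer compounds in DMSO; add R1881 to 0.5 nM final; incubate 16 hr; add ONE-Glo, wait 30 min at room temperature; read luminescence.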

Measured: Potency

Chain of Androgen receptor (Homo sapiens) (P10275 whole entry, looked up): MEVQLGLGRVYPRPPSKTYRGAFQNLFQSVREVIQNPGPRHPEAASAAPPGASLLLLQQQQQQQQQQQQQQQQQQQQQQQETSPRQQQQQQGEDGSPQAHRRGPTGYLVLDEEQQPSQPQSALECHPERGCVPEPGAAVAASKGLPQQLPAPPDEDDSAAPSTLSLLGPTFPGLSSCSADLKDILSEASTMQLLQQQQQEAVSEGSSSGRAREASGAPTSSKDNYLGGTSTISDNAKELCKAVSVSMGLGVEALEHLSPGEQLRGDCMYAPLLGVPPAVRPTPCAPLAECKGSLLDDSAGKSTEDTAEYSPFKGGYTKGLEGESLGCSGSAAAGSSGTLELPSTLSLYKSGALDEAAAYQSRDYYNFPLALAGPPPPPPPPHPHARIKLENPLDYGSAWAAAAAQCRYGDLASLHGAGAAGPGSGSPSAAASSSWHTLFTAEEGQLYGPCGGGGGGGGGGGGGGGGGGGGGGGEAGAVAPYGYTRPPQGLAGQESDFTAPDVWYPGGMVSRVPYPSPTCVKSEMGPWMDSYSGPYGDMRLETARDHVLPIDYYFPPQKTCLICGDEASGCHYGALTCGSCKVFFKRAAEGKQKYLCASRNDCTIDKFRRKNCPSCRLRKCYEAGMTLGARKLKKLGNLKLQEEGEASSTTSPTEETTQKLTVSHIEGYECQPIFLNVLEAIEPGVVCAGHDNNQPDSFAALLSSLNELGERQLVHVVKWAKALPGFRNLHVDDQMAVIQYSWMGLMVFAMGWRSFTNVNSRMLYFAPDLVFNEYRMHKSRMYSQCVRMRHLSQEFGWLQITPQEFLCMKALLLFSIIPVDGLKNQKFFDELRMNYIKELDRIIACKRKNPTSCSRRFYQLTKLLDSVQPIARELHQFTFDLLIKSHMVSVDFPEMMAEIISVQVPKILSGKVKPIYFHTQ
Chain of Estrogen receptor (Homo sapiens) (P03372 whole entry, looked up): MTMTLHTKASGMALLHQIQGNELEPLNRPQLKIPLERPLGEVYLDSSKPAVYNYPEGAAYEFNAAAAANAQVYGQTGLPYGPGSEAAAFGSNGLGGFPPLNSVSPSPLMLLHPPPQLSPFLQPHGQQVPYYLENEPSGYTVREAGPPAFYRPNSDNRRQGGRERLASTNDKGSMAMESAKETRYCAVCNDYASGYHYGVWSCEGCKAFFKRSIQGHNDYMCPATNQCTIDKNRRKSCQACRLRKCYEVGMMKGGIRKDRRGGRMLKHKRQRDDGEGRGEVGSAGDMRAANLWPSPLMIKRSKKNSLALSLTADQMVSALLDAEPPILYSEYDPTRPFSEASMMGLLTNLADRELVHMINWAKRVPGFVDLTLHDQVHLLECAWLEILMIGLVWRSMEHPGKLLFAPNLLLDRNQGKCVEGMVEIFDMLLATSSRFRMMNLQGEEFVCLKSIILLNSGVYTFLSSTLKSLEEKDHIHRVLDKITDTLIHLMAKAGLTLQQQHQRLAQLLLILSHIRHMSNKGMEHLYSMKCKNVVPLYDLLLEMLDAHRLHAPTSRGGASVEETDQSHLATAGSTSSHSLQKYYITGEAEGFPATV

COc1c(N2C[C@@H]3CCCN[C@@H]3C2)c(F)cc2c(=O)c(C(=O)O)cn(C3CC3)c12
not listed: [9] | [10]
inactive: all other assays above

CC/C=C\CC/C=C/C(OCC)OCC
inactive: [1] | [9] | [2] | [7] | [8]

CC(=O)CC(C)C
inactive: [1] | [2] | [10] | [5] | [6] | [8]

CCCCCCCCCCCCN(CCCCCCCCCCCC)CCCCCCCCCCCC
inactive: [1] | [9] | [2] | [6] | [7] | [8]

N=C(N)c1ccccc1
inactive: [1] | [9] | [2] | [5] | [8]

COC(C)(C)CCCC(C)CC=O (stereo unspecified)
not listed: [3] | [4] | [10]
inactive: all other assays above

CCc1cccc2c(CCO)c[nH]c12
inactive: [1] | [9] | [2] | [6] | [7] | [8]

CC(C)=CCCC(C)CC(=O)O (stereo unspecified)
not listed: [3] | [4] | [10]
inactive: all other assays above

C[C@H]1C[C@@H](O)CC(C)(C)C1
not listed: [3] | [4] | [10]
inactive: all other assays above

CC(C)CNCC(C)C
not listed: [3] | [4] | [10]
inactive: all other assays above

C/C=C(\C)C#N
not listed: [3] | [4] | [10]
inactive: all other assays above

OC[C@]1(O)OC[C@@H](O)[C@H](O)[C@@H]1O
not listed: [3] | [4] | [10]
inactive: all other assays above

Nc1c[n+](N2CCOCC2)no1
not listed: [9] | [10]
inactive: all other assays above

N[C@H]1CN(c2c(F)cc3c(=O)c(C(=O)O)cn(C4C[C@H]4F)c3c2Cl)CC12CC2 (stereo partly specified)
not listed: [9] | [10]
inactive: all other assays above

CCOC(=O)CC(C)=O
inactive: [1] | [9] | [2] | [5] | [7] | [8]

CC(C)(O)C(=O)c1ccccc1
not listed: [4] | [7] | [9]
inactive: all other assays above

CCCCCCCCS(=O)(=O)Cl
inactive: [1] | [9] | [2] | [5] | [7] | [8]

O=C(CCCN1CCC(O)(c2cccc(C(F)(F)F)c2)CC1)c1ccc(F)cc1
not listed: [3] | [4] | [10]
inactive: all other assays above

C=CCOCC(CC)(CO)COCC=C
inactive: [1] | [9] | [2] | [6] | [7] | [8]

COC(=O)c1cc(C(=O)OC)cc(S(=O)(=O)O)c1
not listed: [3] | [4] | [10]
inactive: all other assays above

CC1(C)C(O)C(C)(C)C1O (stereo unspecified)
not listed: [4] | [7] | [9]
inactive: all other assays above

O=C1CC2CC1C1CCCC21 (stereo unspecified)
inactive: [1] | [2] | [10] | [3] | [5] | [8]

CC/C=C\CC/C=C/CO
inactive: [1] | [9] | [2] | [6] | [8]
